# Reference: PubChem BioAssay (NCATS)
# “And” between values parts separate entries of the source, which are not always exact repeats. Equal entries are not always repeated. Records with an inconclusive call do not appear. Entries that show only a call come without a potency. The source made the active and inactive calls. Unless noted, calls come from the whole dose curve; as a rule, active = well fitted curve in the direction sought with a large enough effect; inconclusive = small, poorly fitted or top-dose-only effect, or another doubt; inactive = no such curve, though single readings can be large; an effect the other way counts as inactive or inconclusive.
# How the values were obtained:
# [1] = target: Phosphoglycerate kinase, glycosomal (Trypanosoma brucei brucei) (UniProt P07378); experiment: qHTS Validation Assay to Find Inhibitors of Phosphoglycerate Kinase (AID 504547)
# Sequence of Phosphoglycerate kinase, glycosomal (Trypanosoma brucei brucei) (P07378 whole entry, looked up): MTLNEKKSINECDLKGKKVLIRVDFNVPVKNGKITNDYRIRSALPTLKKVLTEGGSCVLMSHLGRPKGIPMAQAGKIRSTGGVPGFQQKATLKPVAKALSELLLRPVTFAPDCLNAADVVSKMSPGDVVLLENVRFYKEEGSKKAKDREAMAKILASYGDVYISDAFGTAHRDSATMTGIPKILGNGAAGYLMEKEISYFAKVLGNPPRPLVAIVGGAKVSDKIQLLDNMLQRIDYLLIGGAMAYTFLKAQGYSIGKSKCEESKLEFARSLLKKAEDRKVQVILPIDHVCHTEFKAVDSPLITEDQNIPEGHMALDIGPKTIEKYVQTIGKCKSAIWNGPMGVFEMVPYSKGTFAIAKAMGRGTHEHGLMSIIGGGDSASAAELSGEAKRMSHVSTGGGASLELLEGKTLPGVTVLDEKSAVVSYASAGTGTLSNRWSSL
# How it was run: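 PGK activity was coupled to GAPDH (100nM final), which generates the unstable substrate 1,3-bisphosphoglycerate in-well. Reactions ran 60 minutes at room temperature in 100mM TEA pH 7.6, 5mM MgCl2, 0.01% Tween-20, then Kinase-Glo Plus luminescence was read.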
# [2] = target: phosphoglycerate mutase (Leishmania major) (UniProt Q4Q090); experiment: qHTS Validation Assay to Find Inhibitors of Phosphoglycerate Mutase (AID 504548); note: series mostly up to about 58 µM
# Sequence of phosphoglycerate mutase (Leishmania major) (Q4Q090 1-553): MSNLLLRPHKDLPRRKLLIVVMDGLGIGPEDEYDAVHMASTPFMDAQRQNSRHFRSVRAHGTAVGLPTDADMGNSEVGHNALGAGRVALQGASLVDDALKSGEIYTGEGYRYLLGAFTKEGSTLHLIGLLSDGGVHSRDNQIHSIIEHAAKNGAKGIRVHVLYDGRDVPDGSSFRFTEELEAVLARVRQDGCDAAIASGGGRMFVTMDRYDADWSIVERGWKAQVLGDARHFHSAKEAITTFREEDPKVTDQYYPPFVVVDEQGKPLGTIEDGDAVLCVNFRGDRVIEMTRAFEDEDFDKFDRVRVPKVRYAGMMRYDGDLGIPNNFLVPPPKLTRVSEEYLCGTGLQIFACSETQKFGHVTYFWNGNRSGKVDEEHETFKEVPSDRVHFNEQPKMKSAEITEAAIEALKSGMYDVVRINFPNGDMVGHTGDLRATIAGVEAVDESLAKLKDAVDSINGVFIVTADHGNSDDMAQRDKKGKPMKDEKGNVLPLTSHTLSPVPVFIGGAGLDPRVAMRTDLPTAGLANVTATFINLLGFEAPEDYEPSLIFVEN
# How it was run: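 Lm PGAM 1.25nM final; 100 mM TEA pH 7.6, 5 mM MgCl2, 0.01% Tween-20; 45 min RT; Kinase-GloPlus, 10 min; end-point luminescence. Enzyme-free wells as negative controls.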
# [3] = target: Ubiquitin carboxyl-terminal hydrolase 1 (Homo sapiens) (UniProt O94782); experiment: Inhibitors of USP1/UAF1: Pilot qHTS (AID 504865);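 note: rhodamine fluorescence freed from ubiquitin-rhodamine substrate followed over time; top concentration of the series differs between compounds; nearly all actives have a fitted effect of over 35% in size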
# Sequence of Ubiquitin carboxyl-terminal hydrolase 1 (Homo sapiens) (O94782 whole entry, looked up): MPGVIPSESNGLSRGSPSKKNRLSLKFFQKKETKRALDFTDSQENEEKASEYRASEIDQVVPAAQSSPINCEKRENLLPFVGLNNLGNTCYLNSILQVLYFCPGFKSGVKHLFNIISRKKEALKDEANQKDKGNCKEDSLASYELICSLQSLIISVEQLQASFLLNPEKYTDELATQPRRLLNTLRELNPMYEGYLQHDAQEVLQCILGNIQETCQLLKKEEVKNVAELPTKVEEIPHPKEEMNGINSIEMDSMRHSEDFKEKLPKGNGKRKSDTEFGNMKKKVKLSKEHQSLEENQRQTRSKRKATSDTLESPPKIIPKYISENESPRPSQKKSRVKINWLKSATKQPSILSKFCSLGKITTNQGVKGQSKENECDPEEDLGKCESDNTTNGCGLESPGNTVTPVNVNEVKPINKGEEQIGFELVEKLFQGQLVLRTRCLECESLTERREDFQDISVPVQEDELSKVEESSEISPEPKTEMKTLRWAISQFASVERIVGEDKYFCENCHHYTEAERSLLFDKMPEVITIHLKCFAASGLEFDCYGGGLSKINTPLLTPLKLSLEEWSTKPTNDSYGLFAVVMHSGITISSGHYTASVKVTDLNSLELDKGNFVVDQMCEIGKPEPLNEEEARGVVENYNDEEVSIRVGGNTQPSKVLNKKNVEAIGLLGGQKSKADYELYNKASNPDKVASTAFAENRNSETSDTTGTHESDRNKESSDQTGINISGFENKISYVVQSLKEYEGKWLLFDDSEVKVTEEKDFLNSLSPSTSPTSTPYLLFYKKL
# How it was run: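 Kinetic fluorescence assay: 1nM USP1/UAF1, 15 min compound preincubation, then 150nM Ub-Rho; 480/540 nm.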
# [4] = qHTS for Inhibitors of ATXN expression: Validation of Cytotoxic Assay (AID 588349); note: potency is the fitted concentration of half-maximal effect
# How it was run: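 HEK293 cells treated with titrated compound for 72 hr at 37 degrees C; viability read as intracellular ATP by CellTiter Glo luminescence.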
# [5] = qHTS for Inhibitors of ATXN expression: Validation (AID 588378); note: nearly all actives have a fitted effect of over 75% in size; note: potency is the fitted concentration of half-maximal effect
# How it was run: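 Validation of ATXN2 expression inhibitors uses a cell-based luciferase fusion reporter in HEK293 cells, with 24 h compound exposure and paired viability (fluorescence) and reporter (luminescence) end-point reads.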
# [6] = target: DNA dC->dU-editing enzyme APOBEC-3G (Homo sapiens) (UniProt Q9HC16); experiment: qHTS for inhibitors of Vif-A3G interactions: Validation (AID 588379)
# Sequence of DNA dC->dU-editing enzyme APOBEC-3G (Homo sapiens) (Q9HC16 whole entry, looked up): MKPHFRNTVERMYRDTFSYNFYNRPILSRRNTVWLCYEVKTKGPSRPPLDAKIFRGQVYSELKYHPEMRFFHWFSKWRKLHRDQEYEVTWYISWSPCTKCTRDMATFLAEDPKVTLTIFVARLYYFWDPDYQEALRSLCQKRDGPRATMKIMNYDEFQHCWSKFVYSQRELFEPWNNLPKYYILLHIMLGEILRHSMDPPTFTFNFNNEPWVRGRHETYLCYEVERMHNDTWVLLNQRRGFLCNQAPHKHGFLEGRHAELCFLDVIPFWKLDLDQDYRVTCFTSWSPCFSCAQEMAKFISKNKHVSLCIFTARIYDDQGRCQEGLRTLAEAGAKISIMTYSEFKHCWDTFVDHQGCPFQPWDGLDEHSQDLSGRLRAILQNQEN
# How it was run: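 HeLa cells stably expressing Vif and A3G-eYFP, 700 cells/well, incubated overnight at 37 deg C, then exposed to compound overnight at 37 deg C. Inhibition of Vif-mediated degradation read as increased yellow fluorescence (Ex 488/Em 500-530) by laser-scanning cytometry.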
# [7] = target: Estrogen receptor (Homo sapiens) (UniProt P03372); experiment: qHTS assay for small molecule antagonists of estrogen receptor alpha signaling (AID 588513; active = well fitted curve in the direction sought with a large enough effect in the signal ratio, with a control signal flat, not every such curve was filed as active; the % refers to the signal ratio)
# Sequence of Estrogen receptor (Homo sapiens) (P03372 whole entry, looked up): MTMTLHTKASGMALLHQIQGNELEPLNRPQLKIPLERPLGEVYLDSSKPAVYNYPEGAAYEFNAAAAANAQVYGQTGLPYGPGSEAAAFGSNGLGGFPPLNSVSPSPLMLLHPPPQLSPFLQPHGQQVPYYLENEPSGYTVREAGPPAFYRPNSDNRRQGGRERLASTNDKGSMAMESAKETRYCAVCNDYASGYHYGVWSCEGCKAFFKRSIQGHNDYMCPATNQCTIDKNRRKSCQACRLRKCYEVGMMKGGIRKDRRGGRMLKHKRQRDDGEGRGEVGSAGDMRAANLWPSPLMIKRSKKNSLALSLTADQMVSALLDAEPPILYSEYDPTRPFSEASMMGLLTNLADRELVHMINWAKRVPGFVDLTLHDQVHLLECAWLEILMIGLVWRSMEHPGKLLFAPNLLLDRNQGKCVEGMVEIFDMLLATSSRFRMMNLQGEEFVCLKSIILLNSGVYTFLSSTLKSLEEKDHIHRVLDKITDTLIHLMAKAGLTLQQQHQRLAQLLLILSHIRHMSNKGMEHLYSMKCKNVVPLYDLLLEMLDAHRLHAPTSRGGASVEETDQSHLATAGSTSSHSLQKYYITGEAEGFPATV
# How it was run: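 Cells were plated at 5000/well and incubated 4 h at 37 C. Compounds were added as 1:2 dilution series, duplicates. 17-beta-estradiol (0.5nM final) was added for 18 h before CCF4 detection.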
# [8] = target: Estrogen receptor (Homo sapiens) (UniProt P03372); experiment: qHTS assay for small molecule agonists of estrogen receptor alpha signaling (AID 588514; calls by dose curve; note: nearly all actives have a fitted effect of over 70% in size)
# How it was run: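 ER-alpha-UAS-bla GripTite HEK293 cells, 5000/well in 2% charcoal/dextran-stripped FBS medium, treated with compound titrations 18 h at 37 C. CCF4 beta-lactamase read by fluorescence after 2 h RT; normalised to 20 nM 17-beta-estradiol (100%) and DMSO (0%), Hill fit for EC50 and efficacy.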
# [9] = target: Bile acid receptor (Homo sapiens) (UniProt Q96RI1); experiment: qHTS assay for small molecule antagonists of farnesoid X receptor signaling (AID 588526; calls by dose curve)
# How it was run: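 Antagonist mode: titrated compounds tested against chenodeoxycholic acid stimulation (normalized to 50 uM CDCA and DMSO) in GeneBLAzer HEK293T cells for 16 h. Beta-lactamase read by CCF4 fluorescence; IC50 from Hill fits.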
# [10] = qHTS assay for small molecule antagonists of peroxisome proliferator-activated receptor delta signaling (AID 588535; active = well fitted inhibition curve with a large enough effect in the signal ratio, with a control signal flat, not every such curve was filed as active; the % refers to the signal ratio;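 for max response: cells co-treated with a PPAR-delta agonist as stimulator during compound exposure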); conditions: HEK293T PPARd-UAS-bla, beta-lactamase FRET ratio, 18 h; 460 nm channel
# How it was run: (§1)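 Antagonist-mode beta-lactamase reporter (GeneBLAzer PPAR-delta-UAS-bla) in HEK293T cells, 2% charcoal/dextran FBS, 4000 cells/well. Compound titrations, 18 h at 37 C; CCF4 ratio read, IC50 and efficacy from Hill fits.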
# [11] = target: Peroxisome proliferator-activated receptor delta (Homo sapiens) (UniProt Q03181); experiment: as above
# Sequence of Peroxisome proliferator-activated receptor delta (Homo sapiens) (Q03181 whole entry, looked up): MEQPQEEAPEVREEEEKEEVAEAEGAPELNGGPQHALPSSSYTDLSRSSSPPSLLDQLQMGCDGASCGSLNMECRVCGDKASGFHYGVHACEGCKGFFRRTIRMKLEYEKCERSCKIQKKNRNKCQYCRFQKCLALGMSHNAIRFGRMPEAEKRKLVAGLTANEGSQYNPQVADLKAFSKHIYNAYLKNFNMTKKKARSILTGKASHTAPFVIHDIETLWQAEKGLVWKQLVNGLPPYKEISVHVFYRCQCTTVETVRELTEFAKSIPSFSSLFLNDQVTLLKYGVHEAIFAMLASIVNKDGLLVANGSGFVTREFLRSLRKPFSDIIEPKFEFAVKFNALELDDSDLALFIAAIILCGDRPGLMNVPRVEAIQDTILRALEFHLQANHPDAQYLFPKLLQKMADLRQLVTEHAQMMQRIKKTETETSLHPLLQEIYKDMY
# How it was run: as §1
# [12] = target: Peroxisome proliferator-activated receptor gamma (Homo sapiens) (UniProt P37231); experiment: qHTS assay for small molecule agonists of peroxisome proliferator-activated receptor gamma signaling (AID 588536; active = well fitted curve in the direction sought with a large enough effect in the signal ratio, with a control signal flat, not every such curve was filed as active; the % refers to the signal ratio)
# Sequence of Peroxisome proliferator-activated receptor gamma (Homo sapiens) (P37231 whole entry, looked up): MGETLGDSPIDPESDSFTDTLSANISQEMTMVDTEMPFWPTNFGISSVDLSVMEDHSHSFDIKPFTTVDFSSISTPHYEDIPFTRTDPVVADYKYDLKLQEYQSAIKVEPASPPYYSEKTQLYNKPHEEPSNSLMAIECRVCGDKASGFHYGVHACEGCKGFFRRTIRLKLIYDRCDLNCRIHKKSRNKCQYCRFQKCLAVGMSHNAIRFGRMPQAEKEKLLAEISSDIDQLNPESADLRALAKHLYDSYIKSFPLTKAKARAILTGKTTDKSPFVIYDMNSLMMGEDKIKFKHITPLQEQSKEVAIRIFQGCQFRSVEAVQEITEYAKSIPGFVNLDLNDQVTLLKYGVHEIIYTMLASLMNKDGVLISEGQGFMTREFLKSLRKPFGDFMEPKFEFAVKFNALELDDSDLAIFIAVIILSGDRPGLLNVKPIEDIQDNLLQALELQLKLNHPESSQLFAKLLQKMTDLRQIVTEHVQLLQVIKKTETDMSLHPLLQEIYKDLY
# How it was run: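 PPAR-gamma-UAS-bla HEK293 cells in medium with 1% charcoal/dextran-treated FBS were exposed to compounds for 16 h at 37 C. Beta-lactamase activity was read with CCF4 substrate (405 nm excitation, 460/530 nm emission).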
# [13] = qHTS assay for small molecule agonists of retinoid X receptor alpha signaling (AID 588544; calls by dose curve); conditions: HEK293T RXRa-UAS-bla, beta-lactamase reporter, 18 h; 530 nm emission
# [14] = target: Retinoic acid receptor RXR-alpha (Homo sapiens) (UniProt P19793); experiment: as above
# Sequence of Retinoic acid receptor RXR-alpha (Homo sapiens) (P19793 whole entry, looked up): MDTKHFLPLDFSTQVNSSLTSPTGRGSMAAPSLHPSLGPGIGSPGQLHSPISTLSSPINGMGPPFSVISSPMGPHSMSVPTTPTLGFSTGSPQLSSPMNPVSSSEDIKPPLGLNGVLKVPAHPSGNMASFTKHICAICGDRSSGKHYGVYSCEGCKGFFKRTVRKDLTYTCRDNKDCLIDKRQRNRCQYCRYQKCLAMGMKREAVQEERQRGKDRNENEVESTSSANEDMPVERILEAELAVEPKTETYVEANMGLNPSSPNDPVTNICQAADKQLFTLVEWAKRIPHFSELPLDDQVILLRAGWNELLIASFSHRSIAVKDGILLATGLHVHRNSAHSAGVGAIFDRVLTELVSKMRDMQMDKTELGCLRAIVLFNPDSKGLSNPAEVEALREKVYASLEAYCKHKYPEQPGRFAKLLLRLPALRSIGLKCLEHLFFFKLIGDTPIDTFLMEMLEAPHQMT
# [15] = target: Vitamin D3 receptor (Homo sapiens) (UniProt P11473); experiment: qHTS assay for small molecule antagonists of vitamin D receptor signaling (AID 588541; calls by dose curve;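 note: receptor activated by calcitriol during compound treatment; series mostly up to about 77 µM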)
# Sequence of Vitamin D3 receptor (Homo sapiens) (P11473 whole entry, looked up): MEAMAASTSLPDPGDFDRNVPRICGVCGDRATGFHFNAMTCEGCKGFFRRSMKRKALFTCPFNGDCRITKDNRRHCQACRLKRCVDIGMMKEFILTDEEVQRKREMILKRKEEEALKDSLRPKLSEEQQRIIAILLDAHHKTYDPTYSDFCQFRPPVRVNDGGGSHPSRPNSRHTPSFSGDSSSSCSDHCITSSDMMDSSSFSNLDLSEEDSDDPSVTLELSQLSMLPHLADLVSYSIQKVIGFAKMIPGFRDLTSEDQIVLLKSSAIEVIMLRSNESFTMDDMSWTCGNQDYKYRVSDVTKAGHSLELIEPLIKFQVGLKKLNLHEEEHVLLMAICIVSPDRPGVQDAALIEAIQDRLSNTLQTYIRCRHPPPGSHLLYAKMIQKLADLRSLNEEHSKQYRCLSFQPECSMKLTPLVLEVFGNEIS
# How it was run: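 VDR-UAS-bla HEK293T cells in 2% charcoal-stripped FBS were stimulated with 1-alpha,25-dihydroxyvitamin D3 (3 nM final) plus compound for 16 h at 37 C. The beta-lactamase CCF4 readout was normalized to 50 nM agonist and DMSO, and Hill fits gave IC50.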
# [16] = target: Vitamin D3 receptor (Homo sapiens) (UniProt P11473); experiment: qHTS assay for small molecule agonists of vitamin D receptor signaling (AID 588543; calls by dose curve)
# How it was run: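 qHTS in agonist mode: compound titrations stimulate a VDR-driven β-lactamase reporter in HEK293T cells over 16 h at 37 °C. Response normalized to 50 nM 1α,25-dihydroxyvitamin D3 = 100%, DMSO = 0%; Hill fitting gives EC50 and maximal response.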
smiles,measurement,setting,value
Nc1cc(=O)[nH]c(N)n1,outcome,[1],inactive
same,outcome,[2],inactive
same,Potency,[3],inactive
same,Potency,[4],inactive
same,Potency,[5],inactive
same,outcome,[6],inactive
CC(=O)OCC(=O)[C@@]1(O)CC[C@H]2[C@@H]3CCC4=CC(=O)CC[C@]4(C)[C@H]3C(=O)C[C@@]21C,outcome,[1],inactive
same,outcome,[2],inactive
same,Potency,[3],inactive
same,Potency,[4],inactive
same,Potency,[5],inactive
CC1=C(CC(=O)O)c2cc(F)ccc2/C1=C\c1ccc(S(C)(=O)=O)cc1,outcome,[1],inactive
same,outcome,[2],inactive
same,Potency,[3],inactive
same,Potency,[4],inactive
same,Potency,[5],inactive
CC(C)C(=O)c1c(C(C)C)nn2ccccc12,outcome,[1],inactive
same,outcome,[2],inactive
same,Potency,[3],inactive
same,Potency,[4],inactive
same,Potency,[5],inactive
same,outcome,[6],inactive
CC[C@H]1CN2CCc3cc(OC)c(OC)cc3[C@@H]2C[C@@H]1C[C@H]1NCCc2cc(OC)c(OC)cc21,outcome,[1],inactive
same,outcome,[2],inactive
CC(C)NC[C@H](O)c1ccc(O)c(O)c1,outcome,[1],inactive
same,outcome,[2],inactive
same,Potency,[3],inactive
same,Potency,[4],inactive
same,outcome,[6],inactive
C[C@]12C[C@H](O)[C@H]3[C@@H](CCC4=CC(=O)CC[C@@]43C)[C@@H]1CC[C@@H]2C(=O)CO,outcome,[1],inactive
same,outcome,[2],inactive
same,Potency,[3],inactive
same,Potency,[4],inactive
same,Potency,[5],inactive
same,outcome,[7],inactive
same,outcome,[8],inactive
same,outcome,[9],inactive
same,max response,[10],57.2%
same,outcome,[11],inactive
same,outcome,[12],inactive
same,max response,[13],2.39% and 24.9%
same,outcome,[14],inactive
Nc1ncnc2c1ncn2[C@@H]1O[C@H](CO)[C@@H](O)[C@H]1O,outcome,[1],inactive
same,outcome,[2],inactive
same,Potency,[3],inactive
same,Potency,[4],inactive
same,Potency,[5],inactive
same,outcome,[6],inactive
COCCOC(=O)C1=C(C)NC(C)=C(C(=O)OC/C=C/c2ccccc2)C1c1cccc([N+](=O)[O-])c1 (stereo unspecified),outcome,[1],inactive
same,outcome,[2],inactive
CC(CN(C)C)CN1c2ccccc2CCc2ccccc21 (stereo unspecified),outcome,[1],inactive
same,outcome,[2],inactive
same,Potency,[3],inactive
CCCOC(=O)c1ccccc1,Potency,[3],inactive
Cc1cc(O)cc2c1O[C@](C)(CCC[C@H](C)CCC[C@H](C)CCCC(C)C)CC2,Potency,[3],inactive
CC(C)(C(=O)O)c1ccc(C(O)CCCN2CCC(C(O)(c3ccccc3)c3ccccc3)CC2)cc1 (stereo unspecified),outcome,[1],inactive
same,outcome,[2],inactive
same,Potency,[4],inactive
same,Potency,[5],inactive
CCCCc1ncc(/C=C(\Cc2cccs2)C(=O)O)n1Cc1ccc(C(=O)O)cc1,Potency,[3],inactive
Nc1nc2c(ncn2CCC(CO)CO)c(=O)[nH]1,Potency,[3],inactive
CCC(=O)c1ccc(O)cc1,Potency,[3],inactive
CCCCOc1cc(C(=O)OCCN(CC)CC)ccc1N,Potency,[3],inactive
CN1CCN(C2Cc3ccccc3Sc3ccc(Cl)cc32)CC1 (stereo unspecified),outcome,[1],inactive
same,outcome,[2],inactive
same,Potency,[4],17.8 µM (active)
same,Potency,[5],12.6 µM (active)
CN(C)CCC=C1c2ccccc2CCc2ccccc21,outcome,[1],inactive
same,outcome,[2],inactive
same,outcome,[8],inactive
same,max response,[10],10%
same,outcome,[11],inactive
same,outcome,[15],inactive
same,outcome,[16],inactive
same,max response,[13],20%
same,outcome,[14],inactive
